A selection: hits, their analogues and other compounds. The true share with any hit is near 8.9%.
KB-V1 cytotox: kills drug-selected multidrug resistant KB-V1 cells. AID 1347076. KB-V1 MDR cells viability, CellTiter-Glo, 72 h. 400,000 tested, 3.4% active. Potency, µM (series often up to 46.1 µM), hits mostly cytotoxic; also: potency is read from the fitted curve at half-maximal effect; % is scaled to controls: 0 for no effect and ±100 for the full control effect; nearly all actives have a fitted effect of over 60% in size
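Cytotoxicity toward P-gp-expressing KB-V1 cells was determined as loss of CellTiter-Glo luminescence after 72 h at 37 degrees C. Compounds were tested in quantitative HTS format across a concentration range, with curves fitted to normalized data.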
D3 ag: agonists of human D3 dopamine receptor; P35462; max activation, %; 410,000 tested, 0.58% active; D3R DiscoveRx beta-arrestin cells, luminescence, 90 min; in the data active = max activation above about 30%; also: 0% is about no effect
Target sequence (P35462 whole entry, looked up): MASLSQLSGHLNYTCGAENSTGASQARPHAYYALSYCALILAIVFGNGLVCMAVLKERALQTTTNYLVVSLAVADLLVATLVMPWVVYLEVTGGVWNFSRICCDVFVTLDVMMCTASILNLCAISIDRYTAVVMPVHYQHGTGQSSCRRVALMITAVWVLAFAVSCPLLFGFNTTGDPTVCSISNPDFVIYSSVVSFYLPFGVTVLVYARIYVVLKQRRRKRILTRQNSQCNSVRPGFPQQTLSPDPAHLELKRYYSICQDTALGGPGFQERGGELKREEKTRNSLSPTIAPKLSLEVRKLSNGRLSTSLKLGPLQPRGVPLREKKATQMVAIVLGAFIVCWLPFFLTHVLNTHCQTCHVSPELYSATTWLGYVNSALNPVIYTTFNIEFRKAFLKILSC
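Cells at 1500/well, incubated overnight, then treated with pinned compounds (dopamine as control) for 90 min at 37 degrees C. DiscoveRx reagent added for 30 - 60 minutes at room temperature; luminescence read.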
D3 antag: D3 dopamine receptor (human) antagonism | P35462 | D3R cells, DiscoveRx beta-arrestin luminescence, antagonist mode; active compounds read low | max response, negative = inhibition, % | 360,000 tested, 2.5% active | AID 652054; in the data active = max response below about -50%; inconclusive = no clear call, values can overlap the other calls; also: % is scaled to controls: 0 for no effect and ±100 for the full control effect
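Cells plated overnight at 1500 cells/well, then exposed to library compounds with dopamine controls for 90 minutes at 37 degrees C. DiscoveRx reagent added for 30–60 minutes at room temperature; luminescence read, quantitative HTS format.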
KB-3-1 tox: KB-3-1 parental cell cytotoxicity; KB-3-1 viability, CellTiter-Glo ATP luminescence, 72 h; Potency, µM (top dose mostly 46.1 µM), usual class: cytotoxic; 400,000 tested, 1.4% active; also: potency is read from the fitted curve at half-maximal effect; % is scaled to controls: 0 for no effect and ±100 for the full control effect; nearly all actives have a fitted effect of over 60% in size
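Multi-concentration cytotoxicity screen in KB-3-1 cells grown in DMEM lacking phenol red with 10% FBS. After 72 h at 37 °C with compound, ATP-dependent luminescence was recorded.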
MCF10A rerep: inducers of DNA re-replication in MCF 10A breast cells | AID 624296 | MCF 10A DNA re-replication, Hoechst nuclear intensity, 48 h | 350,000 tested, 2.9% active | Potency, µM (top dose mostly 46.1 µM), for inactives: at the highest dose activity, positive = re-replication, most hits filed as activators; also: potency is read from the fitted curve at half-maximal effect; % of control where 0% means no effect; nearly all actives have a fitted effect of over 50% in size
SW480 rerep: DNA re-replication induction in SW480 cells; SW480 DNA re-replication, Hoechst DNA content imaging, 48 h; Potency, µM (highest dose often 46.1 µM), inactives show top-dose re-replication activation, hits mostly activators; 340,000 tested, 1.8% active; AID 624297; also: potency is read from the fitted curve at half-maximal effect; % of control where 0% means no effect; nearly all actives have a fitted effect of over 55% in size
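Quantitative HTS format with DMSO vehicle controls; 48 hr drug incubation at 37 C, then 40 min Hoechst staining and scanning imager measurement at 405 nm excitation.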
* marks the source's active call; other numbers are inactive results. Unless noted, calls follow the shape of the dose curve; as a rule, active = well fitted curve in the direction sought with a large enough effect; inconclusive = small, poorly fitted or top-dose-only effect, or another doubt; inactive = no such curve, though single readings can be large; an effect the other way counts as inactive or inconclusive.

`Cc1ccc(C(=O)c2oc3ccccc3c2NC(=O)c2cc(-c3ccc(Cl)cc3)on2)cc1` gave KB-V1 cytotox inactive, D3 ag -7 and KB-3-1 tox inactive.
`CC(=O)n1c2ccccc2c2ccccc21` gave KB-V1 cytotox inactive, D3 ag 21, D3 antag 29, KB-3-1 tox inactive, MCF10A rerep inconclusive and SW480 rerep -10%.
For Clc1ccc(-c2ccc(-c3nn4c(-c5ccco5)nnc4s3)o2)cc1 the results were KB-V1 cytotox inactive, D3 ag 6, D3 antag 26, KB-3-1 tox inactive, MCF10A rerep inconclusive and SW480 rerep 24%.
`CC1=C(C(N)=O)C(c2cccc(C)c2)n2nc(-c3ccc(Cl)cc3)nc2N1` (configuration not stated) gave D3 ag 10.
`O=C(Cn1c(C(=O)N2CCN(C3CCCCC3)CC2)cc2sccc21)c1ccccc1` gave KB-V1 cytotox 6.5µM*, D3 ag -15, D3 antag -27, KB-3-1 tox inconclusive, MCF10A rerep 1% and SW480 rerep -4%.
Screening COc1ccc(C2CC(=O)c3cnc4c(-c5ccc(F)cc5)c(C)nn4c3C2)cc1OC (configuration not stated) returned KB-V1 cytotox inactive, D3 ag 7 and KB-3-1 tox inactive.
COc1ccc(NC(=O)CSc2nnc(-c3cccs3)o2)cc1 was read as D3 ag -18.
Screening CCC(C)NCCOc1cccc(Br)c1 (configuration not stated) returned KB-V1 cytotox inactive, D3 ag 0, D3 antag -72*, KB-3-1 tox inactive, MCF10A rerep 3% and SW480 rerep 0%.
COC(=O)c1ccccc1S(=O)(=O)Nc1cc(=O)c2ccccc2[nH]1 was read as KB-V1 cytotox inactive and KB-3-1 tox inactive.
Cc1ccc(N=Cc2cc(Br)cc(Cl)c2O)cc1 was read as KB-V1 cytotox inactive, D3 ag -28, D3 antag -65*, KB-3-1 tox inactive, MCF10A rerep 10% and SW480 rerep -2%.
Screening Cc1cc(F)ccc1NC(=O)CCS(=O)(=O)c1cc2c(cc1C)NC(=O)CO2 returned KB-V1 cytotox inactive, D3 ag 8 and KB-3-1 tox inactive.
`CN(C)c1ccc(-c2ccnc3c2CC(C)(C(=O)Nc2ccc(Cl)c(C(F)(F)F)c2)O3)cc1` (configuration not stated) gave KB-V1 cytotox inconclusive, D3 ag 1, D3 antag -16 and KB-3-1 tox 16µM*.
For CCN(CC)S(=O)(=O)c1cccc(C(=O)Oc2cccnc2)c1 the results were KB-V1 cytotox inconclusive, D3 ag -5, D3 antag -53*, KB-3-1 tox inactive, MCF10A rerep 12% and SW480 rerep -8%.
For Cc1ccc(CNC(=O)C(=O)NCC(c2cccnc2)N2CCN(c3ccc(F)cc3)CC2)cc1 (configuration not stated) the results were KB-V1 cytotox inconclusive, D3 ag 1 and KB-3-1 tox inconclusive.
CCN(CC)S(=O)(=O)c1ccc(C(=O)Nc2cccc(C)c2)cc1 was read as KB-V1 cytotox inactive, D3 ag -10, D3 antag -83*, KB-3-1 tox inactive, MCF10A rerep inconclusive and SW480 rerep -2%.
Screening CCCCNc1nc2ccccc2n1CC(=O)N1CCc2ccccc2C1 returned KB-V1 cytotox 10µM*, D3 ag -45, D3 antag -76*, KB-3-1 tox inactive, MCF10A rerep -2% and SW480 rerep 0%.
O=C(NCC(c1ccc(F)cc1)N1CCOCC1)c1ccc([N+](=O)[O-])o1 (configuration not stated) was read as KB-V1 cytotox inconclusive, D3 ag -3, D3 antag -3, KB-3-1 tox inconclusive, MCF10A rerep 18µM* and SW480 rerep 10µM*.
For O=[N+]([O-])c1cc2c(cc1/C=N/n1c(-c3ccccn3)n[nH]c1=S)OCO2 the results were KB-V1 cytotox inconclusive, D3 ag -3, D3 antag -50*, KB-3-1 tox inactive, MCF10A rerep 6% and SW480 rerep 53%.
CC(=O)N1CCc2cc(Br)cc(S(=O)(=O)CCC(=O)N3CCN(c4ccccc4)CC3)c21 was read as KB-V1 cytotox inactive, D3 ag -6 and KB-3-1 tox inactive.
`CSc1ccc(CN(C)Cc2nc3ccccc3c(=O)[nH]2)cc1` gave KB-V1 cytotox 21µM*, D3 ag -12, D3 antag 9, KB-3-1 tox inactive, MCF10A rerep -3% and SW480 rerep -3%.
`CC1Cc2cc(S(=O)(=O)N(C)c3ccc(Br)cc3)ccc2N1C(=O)C1CC1` (configuration not stated) gave KB-V1 cytotox inactive, D3 ag -1 and KB-3-1 tox inactive.
Screening CCCCN1CCC(COC(=O)c2cc(Cl)c(N)c3c2OCCO3)CC1 returned KB-V1 cytotox inactive, D3 ag -98, D3 antag -108*, KB-3-1 tox inactive, MCF10A rerep 5% and SW480 rerep -36%.
COc1ccc(OCc2cc(/C=N\NC(=O)c3ccccc3)ccc2OC)cc1 was read as KB-V1 cytotox inconclusive, D3 ag -6, D3 antag 7, KB-3-1 tox 6.5µM*, MCF10A rerep 8.2µM* and SW480 rerep 15µM*.
For Fc1ccc(CNc2ncnc3onc(-c4ccc(F)cc4)c23)cc1 the results were KB-V1 cytotox inconclusive, D3 ag -2 and KB-3-1 tox inactive.
Screening COc1cc(-c2nc3ccc(C)cn3c2Nc2ccc3c(c2)OCCO3)ccc1O returned KB-V1 cytotox inactive, D3 ag 0, D3 antag 16, KB-3-1 tox inactive, MCF10A rerep 21µM* and SW480 rerep 8%.
`O=C(COC(=O)c1cccc2c1C(=O)c1ccccc1C2=O)NC1CCCCC1` gave KB-V1 cytotox 21µM*, D3 ag 2, D3 antag 67, KB-3-1 tox inactive, MCF10A rerep 85% and SW480 rerep -6%.
